The sequences below were run on FXR:RXRa (NR concentration 270 nM, RXRa partner concentration 90 nM) (assay: PBM binding z-score (relative to random genomic background probes); higher = stronger binding; sequences stand for … in GC…GCGATTGACAGCGTAGAATGAAGG).
Method in brief: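 Each nuclear receptor dimer, without ligand, was incubated for 1 h on custom Agilent 4×180K protein-binding microarrays. Binding was detected with antibodies against each partner (one per run), and scanned fluorescence was regression-normalized. The binding z-scores are referenced to random human genomic background probes.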

| Sequence | PBM binding z-score |
| --- | --- |
| TCTTGTAGATCAAGCAGGCTAAGAAAGCCTGAGT | -0.142 |
| ACTAGCAGACCAAGGGTCACTCAAGATTAGTCCG | 2.1 |
| GCGACTGGGGCAAAGCCGGTTACCATAAGGTTGG | -0.281 |
| ATATGTAGGGTATCGGGTCATTCAGTTTGCGCAT | 2.08 |
| CGTCCAAGGTTATAGGAGGTCAGTGAAGACAGAT | 3.51 |
| ACTATTAGTTGAGACGAAGGCAACCGATAGGTTG | -0.426 |
| CCGACTGGGGCAGAAGGTTACCATAAGCCAGCCC | -0.0856 |
| TCATATAGCTAAACAGGTGAAAGTCCGTAAGTTA | -0.237 |
| CGAACTAGGTCGGAACAGGACAGTGAAGGATGAT | -0.0248 |
| TAGCCTAGGTCATTGGGCCAGTATCGTACGCATC | 4.61 |
| TCTCGGAGGACACGAAGGGCAGAGCTTTCCAGAG | 0.172 |
| TCTGCTAGGTCAGTTGGTCAGTTAACGAGCTGCC | 0.865 |
| ACTAGCAGGCCAAGGGTCACTTAAGATTAGTCCG | 2.62 |
| CCTCGGGGGACAGAAGGTCAGAGCTGTCCGCTTT | 2.39 |
| GCTCGGATGACAAGGTCAGAGCTTTGTCCGTAGA | 0.982 |
| CCTACTGGGCCACCAGGTCATTGATATCAACGTT | 1.25 |
| TGAATGAGGTTAAAGAACAGGGAACGTGGCGTCG | 2.39 |
| GCGACTGGGGCATCAGCAGGTTACGATAACTTAA | -0.306 |
| TAGCCTAGGTCATTCAGGAGCCAGTATAGAAAGC | 4.36 |
| ACTGACAGGTGAGTGAAGGTAACTCAGCTGGACG | 0.406 |
| AATACAGGGTCATCGTAGGCCAGAGGACGCACAG | 7.28 |
| CGAACTGGGTCATTGACAGGACAGTGAATAGTAA | 3.16 |
